Tests used:
Experiment in all cases: DAPPL (digital affinity profiling via proximity ligation, sequencing); 10 mM Tris-HCl pH 7.5, 50 mM NaCl, 1 mM DTT, 4% glycerol, room temperature, 30 min; GST-TFs on glutathione beads, 16-mer random dsDNA library, 0.1% formaldehyde crosslink after washing; high values mean tight binding
Conditions in all cases: protein: recombinant; tags: N-terminal GST; dsDNA, one strand shown
[1] = target: T1, FLI1 (Homo sapiens, UniProt Q01543 1-452)
T1 sequence: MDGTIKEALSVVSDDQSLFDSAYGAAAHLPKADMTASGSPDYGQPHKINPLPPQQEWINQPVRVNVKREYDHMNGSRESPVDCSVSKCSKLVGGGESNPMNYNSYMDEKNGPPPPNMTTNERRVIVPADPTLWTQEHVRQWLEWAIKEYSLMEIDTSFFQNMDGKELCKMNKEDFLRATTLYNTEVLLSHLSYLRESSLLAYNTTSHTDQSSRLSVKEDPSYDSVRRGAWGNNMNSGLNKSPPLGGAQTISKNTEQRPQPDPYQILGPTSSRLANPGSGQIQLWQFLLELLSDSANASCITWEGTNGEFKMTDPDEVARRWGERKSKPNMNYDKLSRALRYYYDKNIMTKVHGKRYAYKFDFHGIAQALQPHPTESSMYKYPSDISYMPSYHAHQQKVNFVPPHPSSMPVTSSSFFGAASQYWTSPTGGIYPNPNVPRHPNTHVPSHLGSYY
Method in brief: (§1)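 Pools were built from human transcription factors expressed in yeast as GST fusions, captured on glutathione beads and DNA-barcoded, along with a tag-only sample. Incubation with 200 nmole of a 16-mer random double-stranded DNA library lasted 30 min at room temperature in Tris/NaCl/DTT/glycerol buffer, and was followed by washing, 0.1% formaldehyde crosslinking, proximity ligation, PCR amplification and Illumina NextSeq500 sequencing. Binding signal is the quotient of each hexamer's read frequency for a factor and its frequency for the tag-only sample.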

[2] = target: T2, ELK1 (Homo sapiens, UniProt P19419 1-428)
T2 sequence: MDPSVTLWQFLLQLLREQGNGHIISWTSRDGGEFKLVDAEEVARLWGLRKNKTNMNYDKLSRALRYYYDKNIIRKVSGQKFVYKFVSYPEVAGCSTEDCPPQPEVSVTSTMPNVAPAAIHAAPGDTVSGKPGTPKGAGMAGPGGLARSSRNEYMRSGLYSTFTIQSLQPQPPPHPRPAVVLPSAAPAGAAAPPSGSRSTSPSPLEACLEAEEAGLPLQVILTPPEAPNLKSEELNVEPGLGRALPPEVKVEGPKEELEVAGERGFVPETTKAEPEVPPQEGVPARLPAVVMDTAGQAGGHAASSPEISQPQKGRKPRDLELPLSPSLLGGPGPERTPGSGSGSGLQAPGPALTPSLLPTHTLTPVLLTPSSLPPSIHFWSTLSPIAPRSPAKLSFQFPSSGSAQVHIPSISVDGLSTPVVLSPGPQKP
Method in brief: as §1

[3] = target: T3, GABPA (Homo sapiens, UniProt Q06546 1-454)
T3 sequence: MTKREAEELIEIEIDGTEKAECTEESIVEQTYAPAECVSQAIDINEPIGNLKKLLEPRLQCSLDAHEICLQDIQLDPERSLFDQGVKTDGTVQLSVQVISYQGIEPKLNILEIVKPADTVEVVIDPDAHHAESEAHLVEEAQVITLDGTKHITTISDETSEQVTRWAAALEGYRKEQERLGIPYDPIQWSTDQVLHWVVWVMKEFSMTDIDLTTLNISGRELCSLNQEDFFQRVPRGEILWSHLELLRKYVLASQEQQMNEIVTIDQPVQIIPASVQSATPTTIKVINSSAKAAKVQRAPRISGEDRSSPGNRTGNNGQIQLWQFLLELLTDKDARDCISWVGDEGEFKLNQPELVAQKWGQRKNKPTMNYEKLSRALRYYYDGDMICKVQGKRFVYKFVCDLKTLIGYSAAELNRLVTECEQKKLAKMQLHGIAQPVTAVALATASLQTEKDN
Method in brief: as §1

[4] = target: T4, ERG (Homo sapiens, UniProt P11308 1-479)
T4 sequence: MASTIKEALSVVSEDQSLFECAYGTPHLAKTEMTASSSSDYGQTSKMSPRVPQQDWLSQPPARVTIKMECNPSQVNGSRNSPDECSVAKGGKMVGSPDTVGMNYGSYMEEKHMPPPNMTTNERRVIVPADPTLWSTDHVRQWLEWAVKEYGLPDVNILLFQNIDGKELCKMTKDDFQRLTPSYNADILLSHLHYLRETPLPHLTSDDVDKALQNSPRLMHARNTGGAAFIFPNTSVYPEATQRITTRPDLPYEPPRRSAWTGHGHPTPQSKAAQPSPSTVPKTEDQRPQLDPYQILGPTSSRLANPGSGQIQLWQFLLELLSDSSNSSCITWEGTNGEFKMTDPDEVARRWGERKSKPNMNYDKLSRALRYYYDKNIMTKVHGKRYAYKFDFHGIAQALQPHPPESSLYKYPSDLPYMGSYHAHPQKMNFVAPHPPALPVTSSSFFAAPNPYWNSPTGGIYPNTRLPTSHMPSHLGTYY
Method in brief: as §1

[5] = target: ELF1 (Homo sapiens, UniProt P32519 1-619)
Method in brief: as §1

[6] = target: T5, EHF (Homo sapiens, UniProt Q9NZC4 1-300)
T5 sequence: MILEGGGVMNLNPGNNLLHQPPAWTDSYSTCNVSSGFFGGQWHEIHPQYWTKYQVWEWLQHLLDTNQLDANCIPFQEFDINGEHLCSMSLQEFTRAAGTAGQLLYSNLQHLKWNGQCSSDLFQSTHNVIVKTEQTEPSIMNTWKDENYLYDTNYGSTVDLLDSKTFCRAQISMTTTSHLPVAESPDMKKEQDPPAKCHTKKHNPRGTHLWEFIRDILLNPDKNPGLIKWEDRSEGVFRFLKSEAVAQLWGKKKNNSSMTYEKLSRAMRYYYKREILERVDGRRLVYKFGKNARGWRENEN
Method in brief: as §1

[7] = target: SPI1 (Homo sapiens, UniProt P17947 1-270)
Method in brief: as §1

[8] = target: SPIB (Homo sapiens, UniProt Q01892 1-262)
Method in brief: as §1

[9] = target: T6, ELK3 (Homo sapiens, UniProt P41970 1-407)
T6 sequence: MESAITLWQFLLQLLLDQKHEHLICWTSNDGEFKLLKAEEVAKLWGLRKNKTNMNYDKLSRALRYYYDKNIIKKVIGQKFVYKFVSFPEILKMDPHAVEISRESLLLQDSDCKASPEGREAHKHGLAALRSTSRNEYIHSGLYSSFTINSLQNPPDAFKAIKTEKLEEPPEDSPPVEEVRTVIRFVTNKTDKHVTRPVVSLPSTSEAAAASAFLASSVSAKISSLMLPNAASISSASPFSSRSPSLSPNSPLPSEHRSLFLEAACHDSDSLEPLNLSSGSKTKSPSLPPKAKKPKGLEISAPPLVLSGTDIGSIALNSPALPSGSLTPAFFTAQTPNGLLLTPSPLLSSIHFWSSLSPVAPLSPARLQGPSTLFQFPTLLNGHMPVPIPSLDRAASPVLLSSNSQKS
Method in brief: as §1

Chain of SPIB (Q01892 whole entry): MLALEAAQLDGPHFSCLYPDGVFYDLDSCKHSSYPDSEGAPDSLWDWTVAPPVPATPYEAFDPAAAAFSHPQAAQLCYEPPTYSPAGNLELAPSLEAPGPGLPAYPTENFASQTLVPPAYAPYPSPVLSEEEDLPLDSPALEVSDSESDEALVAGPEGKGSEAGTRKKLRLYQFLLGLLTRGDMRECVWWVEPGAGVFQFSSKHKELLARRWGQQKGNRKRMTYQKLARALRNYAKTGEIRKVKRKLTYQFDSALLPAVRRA
Chain of ELF1 (P32519 whole entry): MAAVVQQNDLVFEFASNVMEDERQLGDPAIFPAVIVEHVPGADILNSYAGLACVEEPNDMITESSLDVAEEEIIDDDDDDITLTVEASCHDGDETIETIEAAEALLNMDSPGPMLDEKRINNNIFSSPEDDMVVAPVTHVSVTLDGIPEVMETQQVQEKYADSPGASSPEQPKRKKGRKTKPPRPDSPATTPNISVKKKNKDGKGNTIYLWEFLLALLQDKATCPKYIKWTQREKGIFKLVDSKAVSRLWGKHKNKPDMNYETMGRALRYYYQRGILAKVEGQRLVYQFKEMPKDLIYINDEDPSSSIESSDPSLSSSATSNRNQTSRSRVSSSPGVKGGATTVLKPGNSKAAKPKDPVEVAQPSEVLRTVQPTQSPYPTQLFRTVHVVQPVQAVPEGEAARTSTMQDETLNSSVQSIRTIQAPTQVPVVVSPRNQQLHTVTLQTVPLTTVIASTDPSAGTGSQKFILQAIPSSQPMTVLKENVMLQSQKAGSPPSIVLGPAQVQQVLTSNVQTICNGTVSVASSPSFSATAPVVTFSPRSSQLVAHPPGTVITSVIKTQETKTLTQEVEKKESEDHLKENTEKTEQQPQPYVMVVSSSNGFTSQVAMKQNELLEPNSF

Sequence: GCAATT
- binding signal [1]: 1.17 fold enrichment (6-mer frequency, TF over GST control)
- binding signal [2]: 1.15 fold enrichment (6-mer frequency, TF over GST control)
- binding signal [3]: 1.14 fold enrichment (6-mer frequency, TF over GST control)
- binding signal [4]: 1.02 fold enrichment (6-mer frequency, TF over GST control)
- binding signal [5]: 1.06 fold enrichment (6-mer frequency, TF over GST control)
- binding signal [6]: 1.09 fold enrichment (6-mer frequency, TF over GST control)
- binding signal [7]: 1.23 fold enrichment (6-mer frequency, TF over GST control)
- binding signal [8]: 1.21 fold enrichment (6-mer frequency, TF over GST control)
- binding signal [9]: 1.05 fold enrichment (6-mer frequency, TF over GST control)
